Growth data for 39 compounds are collected here from PubChem BioAssay (NCI).

The panel holds about 83,000 compounds, 20% with a hit somewhere; the sample as a whole holds those more often.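 Negative percent growth values reflect cell death: -40 means 40% of the cells present at the start died, and -100 means all died.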 A number with no mark means an inactive call. Calls of active or inactive are those of the source. The calls were made as follows: active = growth percent below 10; inactive = the rest.

The subject of the first assay is HCC-2998 colon. Nature of the assay: NCI-60 one-dose screen, 48 h (100 = growth as untreated, 0 = no growth, -100 = all killed). As to conditions: 10 µM unless noted.
In the case of `CC12CCCC(CC(=O)c3[nH]c4ccccc4c31)C2` (configuration not stated), the growth is 43.5%.

For `CC(C)(C)N1CCC1C(N)=O` (configuration not stated), the growth is 47%.

As to `C=C1CCC2C(C)(CO)C(O)CCC2(C)C1C/C=C1/C(=O)OCC1Oc1ccccc1C` (configuration not stated), the growth was 125%.

In the case of `COc1ccc(NC(=O)CSc2nc(-c3ccc(OC)c(OC)c3)cc(-c3cc(OC)c(OC)c(OC)c3)n2)cc1`, the growth was 111%.

With `CCCOC(=O)n1cccc1`, the growth is 104%.

Consider `COc1cc(Cn2cc3c(c2)-c2oncc2CC3)cc(OC)c1OC`, for which the growth is 12.1%.

For `O=C(O)Cc1cccc(=O)c(O)c1C(=O)O`, the growth was 106%.

`NNc1cccc(/C=C/c2ccccc2)cc1=O`: the growth was 70.2%.

`S=C1CC(=S)NC(=S)N1`: the growth was 104%.

For `COc1cc(C2CC(c3ccc4c(c3)OCO4)=NN2C(C)=O)cc(OC)c1OC` (configuration not stated), the growth is 47.8%.

With `Nc1nc(=O)c2ccccc2s1`, the growth was 107%.

Turning to `Oc1ccc2cc(Br)ccc2c1-c1c(O)ccc2cc(Br)ccc12`, the growth is 56.5%.

Regarding `CCOC(=O)C1CCNC(=O)C1=O` (configuration not stated), the growth was 104%.

On to `CCCCCCCCCCCCCCCCNC(=O)OC(C)C`, for which the growth was 57.1%.

On to `Nc1nc(-c2ccccc2)c(CCCOc2ccc(NC(=O)CBr)cc2)c(=O)[nH]1`, for which the growth was 107%.

For `Cc1ccc2nc(Cl)cc(=O)n2c1`, the growth is 121%.

For the compound `CC(C)OC(=O)N1CCOCC1`, the growth was 104%.

Take `CN(C)c1ncnc2c1ccn2C1OC(CO)C(O)C1O` (configuration not stated): the growth was 22.7%.

On to `CC[N+](CC)=c1cc2oc3cc(N(C)C)ccc3nc-2cc1C`, for which the growth was 32.3%.

Turning to `O=S(=O)(CC(O)(c1ccccc1)c1ccccc1)CC(O)(c1ccccc1)c1ccccc1`, the growth is 93.1%.

For the compound `O=[N+]([O-])c1ccc(/C=C/C2(CCl)OCCO2)cc1`, the growth was 98.5%.

For `COc1cc(/C=C/C(=O)N2CCN(C(=O)/C=C/c3cc(OC)c(OC)c(OC)c3)CC2)cc(OC)c1OC`, the growth is 102%.

Turning to `CN(C)c1nc2c(N)ncnc2n1C1OC(CO)C(O)C1O` (configuration not stated), the growth is 110%.

With `CN(C)CCCC(C#N)c1ccccc1` (configuration not stated), the growth was 105%.

`COc1cc(C2CC(c3ccc4c(c3)OCO4)=NN2C=O)cc(OC)c1OC` (configuration not stated): the growth is 64.2%.

In the case of `O=C(NNC(=O)N1c2ccccc2C=Cc2ccccc21)c1ccc2ccccc2c1`, the growth was 102%.

Regarding `Cn1c(=O)c2[nH]c(C3CC=CCC3)nc2n(C)c1=O` (configuration not stated), the growth was 104%.

On to `NC(=S)N/N=C1\CCCC(C(F)(F)F)C1` (configuration not stated), for which the growth was 104%.

For the compound `O=c1cc(Cc2ccc([N+](=O)[O-])cc2)[nH]c(=O)[nH]1`, the growth was 105%.

`COc1ccc(C2=CC(c3cc(OC)c(OC)c(OC)c3)NC(=O)N2)cc1OC` (configuration not stated): the growth was 18.7%.

On to `O=[N+]([O-])c1cc(S(=O)(=O)Oc2ccccc2)ccc1Cl`, for which the growth is -77.9% (active).

As to `CCN(CC)CCC(CNc1ccnc2cc(Cl)ccc12)c1ccc(Cl)cc1` (configuration not stated), the growth was -64.8% (active).

For the compound `CCC1=CCC[C@@]2(C)CCC[C@@]3(C)CCCC(C)(C)[C@]1([O-])[O+]32`, the growth was 104%.

`CCOC(=O)CC(=O)OC`: the growth was 104%.

For `O=c1[nH]c(-c2ccccc2)nc(CN2CCCCC2)c1O`, the growth was 100%.

Consider `CC(NNC(C)c1ccccc1)c1ccccc1` (configuration not stated), for which the growth is 103%.

For the compound `N#C/C(=C1C=C/C(=N/O)C(Cl)=C/1)c1ccc(Cl)cc1`, the growth was 101%.

For `CC(C)CC1NC(C)(C)CO1` (configuration not stated), the growth is 102%.

With `O=C1Nc2ccc3c(c2/C1=C\c1cc2c(cc1Br)OCO2)OCO3`, the growth is 43.6%.

The test system of another assay is KM12 colon. The assay is described as above. As to conditions: 10 µM unless noted.
`CC12CCCC(CC(=O)c3[nH]c4ccccc4c31)C2` (configuration not stated): the growth was 26.7%.

Regarding `CC(C)(C)N1CCC1C(N)=O` (configuration not stated), the growth was 99.2%.

As for `C=C1CCC2C(C)(CO)C(O)CCC2(C)C1C/C=C1/C(=O)OCC1Oc1ccccc1C` (configuration not stated), the growth is 78.3%.

Consider `COc1ccc(NC(=O)CSc2nc(-c3ccc(OC)c(OC)c3)cc(-c3cc(OC)c(OC)c(OC)c3)n2)cc1`, for which the growth is 98.4%.

As for `CCCOC(=O)n1cccc1`, the growth was 99.7%.

`COc1cc(Cn2cc3c(c2)-c2oncc2CC3)cc(OC)c1OC`: the growth is 3.04% (active).

Regarding `O=C(O)Cc1cccc(=O)c(O)c1C(=O)O`, the growth was 104%.

Consider `NNc1cccc(/C=C/c2ccccc2)cc1=O`, for which the growth is 59%.

For `S=C1CC(=S)NC(=S)N1`, the growth is 98.9%.

Regarding `COc1cc(C2CC(c3ccc4c(c3)OCO4)=NN2C(C)=O)cc(OC)c1OC` (configuration not stated), the growth was 30.6%.

As to `Nc1nc(=O)c2ccccc2s1`, the growth is 112%.

Consider `Oc1ccc2cc(Br)ccc2c1-c1c(O)ccc2cc(Br)ccc12`, for which the growth is 40%.

Take `CCOC(=O)C1CCNC(=O)C1=O` (configuration not stated): the growth is 109%.

On to `CCCCCCCCCCCCCCCCNC(=O)OC(C)C`, for which the growth was 0.501% (active).

For the compound `Nc1nc(-c2ccccc2)c(CCCOc2ccc(NC(=O)CBr)cc2)c(=O)[nH]1`, the growth is 109%.

On to `Cc1ccc2nc(Cl)cc(=O)n2c1`, for which the growth was 107%.

`CC(C)OC(=O)N1CCOCC1`: the growth was 100%.

On to `CN(C)c1ncnc2c1ccn2C1OC(CO)C(O)C1O` (configuration not stated), for which the growth is 84.1%.

Take `CC[N+](CC)=c1cc2oc3cc(N(C)C)ccc3nc-2cc1C`: the growth is 33.3%.

`O=S(=O)(CC(O)(c1ccccc1)c1ccccc1)CC(O)(c1ccccc1)c1ccccc1`: the growth was 87.6%.

Regarding `O=[N+]([O-])c1ccc(/C=C/C2(CCl)OCCO2)cc1`, the growth was 104%.

In the case of `COc1cc(/C=C/C(=O)N2CCN(C(=O)/C=C/c3cc(OC)c(OC)c(OC)c3)CC2)cc(OC)c1OC`, the growth is 115%.

With `CN(C)c1nc2c(N)ncnc2n1C1OC(CO)C(O)C1O` (configuration not stated), the growth was 105%.

For `CN(C)CCCC(C#N)c1ccccc1` (configuration not stated), the growth is 111%.

In the case of `COc1cc(C2CC(c3ccc4c(c3)OCO4)=NN2C=O)cc(OC)c1OC` (configuration not stated), the growth was 23.3%.

`O=C(NNC(=O)N1c2ccccc2C=Cc2ccccc21)c1ccc2ccccc2c1`: the growth is 98.6%.

Regarding `Cn1c(=O)c2[nH]c(C3CC=CCC3)nc2n(C)c1=O` (configuration not stated), the growth is 108%.

Turning to `O=c1cc(Cc2ccc([N+](=O)[O-])cc2)[nH]c(=O)[nH]1`, the growth is 106%.

As for `COc1ccc(C2=CC(c3cc(OC)c(OC)c(OC)c3)NC(=O)N2)cc1OC` (configuration not stated), the growth was -26.8% (active).

With `O=[N+]([O-])c1cc(S(=O)(=O)Oc2ccccc2)ccc1Cl`, the growth is -71.8% (active).

`CCN(CC)CCC(CNc1ccnc2cc(Cl)ccc12)c1ccc(Cl)cc1` (configuration not stated): the growth is 17.9%.

As for `CCC1=CCC[C@@]2(C)CCC[C@@]3(C)CCCC(C)(C)[C@]1([O-])[O+]32`, the growth was 110%.

`CCOC(=O)CC(=O)OC`: the growth is 115%.

In the case of `O=c1[nH]c(-c2ccccc2)nc(CN2CCCCC2)c1O`, the growth is 108%.

With `CC(NNC(C)c1ccccc1)c1ccccc1` (configuration not stated), the growth is 115%.

On to `N#C/C(=C1C=C/C(=N/O)C(Cl)=C/1)c1ccc(Cl)cc1`, for which the growth is -46.4% (active).

On to `CC(C)CC1NC(C)(C)CO1` (configuration not stated), for which the growth is 110%.

In the case of `O=C1Nc2ccc3c(c2/C1=C\c1cc2c(cc1Br)OCO2)OCO3`, the growth was -6.85% (active).
